Most compounds without a hit are left out; they make up all but 3.3% or so of the library.
Smad3 FoxH1 inh: blocks human Smad3 binding to FoxH1 peptide; P84022; TR-FRET Smad3/Dy647-FoxH1 peptide binding, europium anti-His; inhibition, % at 25 µM; 88,000 compounds, 0.29% hits; AID 630;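 active means compounds that reduce the energy-transfer binding signal between the protein and its labelled peptide by more than half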
ERa coact pot: enhances coactivator binding to human estrogen receptor alpha | coactivator binding (% of control), % at 25.6 µM | P03372 | TR-FRET ERalpha-LBD/SRC-Cy5 coactivator binding, 2 h; 100 = basal binding, no effect | AID 639 | 86,000 compounds, 1.3% hits; in the data active means activity above about 200%;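 further: binding measured in presence of low estradiol as agonist stimulus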
ERb coact inh: ER-beta (human) coactivator binding inhibition. TR-FRET ER-beta LBD / SRC1-Cy5 peptide binding; receptor agonist-loaded with 1 µM estradiol. inhibition, % at 25.6 µM. 86,000 compounds, 1.3% hits;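 active means compounds whose percent inhibition of the receptor-coactivator binding signal exceeds about 50% in the single-dose screen, limit read from the data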
ERa SRC1 inh: ER-alpha (human) coactivator binding inhibition; P03372; TR-FRET ER-alpha LBD / SRC-1 peptide, estradiol-bound; inhibition, % at 25.6 µM; 86,000 compounds, 1.7% hits; AID 629; in the data active means inhibition above about 50%
FAK inh: FAK (human) kinase inhibition; Q05397; biochemical FAK kinase activity assay; inhibition, %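 (tested at 7 µM)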; 97,000 compounds, 0.84% hits; in the data active means inhibition above about 19%
Target sequence (Q05397 whole entry, looked up): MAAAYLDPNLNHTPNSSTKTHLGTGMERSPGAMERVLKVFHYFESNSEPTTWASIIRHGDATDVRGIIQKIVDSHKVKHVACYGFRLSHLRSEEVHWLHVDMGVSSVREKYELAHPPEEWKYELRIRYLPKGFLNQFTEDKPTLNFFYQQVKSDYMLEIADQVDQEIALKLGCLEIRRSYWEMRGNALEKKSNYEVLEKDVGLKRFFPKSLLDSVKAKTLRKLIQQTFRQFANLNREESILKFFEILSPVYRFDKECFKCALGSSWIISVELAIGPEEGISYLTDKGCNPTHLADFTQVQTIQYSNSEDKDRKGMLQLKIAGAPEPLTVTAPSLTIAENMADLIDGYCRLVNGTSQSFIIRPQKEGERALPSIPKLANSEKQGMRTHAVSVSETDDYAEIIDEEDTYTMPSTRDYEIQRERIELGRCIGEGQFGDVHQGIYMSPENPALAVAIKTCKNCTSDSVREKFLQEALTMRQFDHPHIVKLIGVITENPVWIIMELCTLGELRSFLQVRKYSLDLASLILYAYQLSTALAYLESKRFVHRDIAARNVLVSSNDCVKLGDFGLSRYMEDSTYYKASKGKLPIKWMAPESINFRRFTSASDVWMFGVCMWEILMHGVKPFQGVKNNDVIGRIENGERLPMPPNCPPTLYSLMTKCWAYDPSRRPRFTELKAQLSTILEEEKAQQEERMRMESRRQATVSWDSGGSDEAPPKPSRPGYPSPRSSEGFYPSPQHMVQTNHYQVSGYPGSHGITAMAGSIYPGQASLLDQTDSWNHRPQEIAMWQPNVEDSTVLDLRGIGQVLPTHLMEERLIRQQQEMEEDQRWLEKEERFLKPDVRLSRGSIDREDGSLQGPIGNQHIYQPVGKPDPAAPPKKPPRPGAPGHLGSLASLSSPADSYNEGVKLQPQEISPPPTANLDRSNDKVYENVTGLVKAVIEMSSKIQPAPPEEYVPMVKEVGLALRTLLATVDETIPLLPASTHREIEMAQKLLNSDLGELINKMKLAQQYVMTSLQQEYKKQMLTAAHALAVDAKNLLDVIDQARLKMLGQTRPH
Hits are given with their value; n = inactive; x = not tested or not shown; [ ] = dose if it differs, or a comment.

SMILES | Smad3 FoxH1 inh | ERa coact pot | ERb coact inh | ERa SRC1 inh | FAK inh
O=C(O)CCC(=O)N1CCN(c2ccc(C(=O)c3ccc(F)cc3)cc2)CC1 | n | 249 | n | n | n
O=C(O)C12CC3(C(=O)O)CC(C(=O)O)(CC(C(=O)O)(C1)C3=O)C2=O | n | x | x | x | x
COc1ccc(NC(=O)CN(c2ccccc2)S(=O)(=O)N(C)C)cc1OC | n | n | 57 | 63[fluorescence artefact?] | n
O=C(Nc1ccc(-c2noc(-c3cccs3)n2)cc1)c1cccnc1 | n | 364 | n | n | n
CN(C)CC(C)(C)CN1c2ccccc2Sc2ccccc21 | n | x | x | x | x
Cc1ccc(C)c(Cn2c(=O)n(-c3ccc(CC(=O)NCc4ccco4)cc3)c(=O)c3sccc32)c1 | n | n | 55 | 80[fluorescence artefact?] | n
COc1ccc(-c2cc(C(=O)NCc3ccc(Cl)cc3)no2)cc1OC | x | x | x | x | n
O=C(CSc1ncnc2sc3c(c12)CCCC3)N1CCC(c2noc3ccc(F)cc23)CC1 | n | 354.9[fluorescence artefact?] | 65.7[fluorescence artefact?] | n | n
C=C(C)c1ccc(C(C)(C)NC(=O)N2CCN(C)CC2)cc1 | 71 | 537[fluorescence artefact?] | n | n | n
CCOC(=O)c1c(C)oc2c1c1c(c3ccccc32)OCN(Cc2ccccn2)C1 | x | x | x | x | n
O=C(O)CCCCn1cnc2c(=S)nc[nH]c21 | 52 | x | x | x | x
CCc1cc(=O)oc2cc(OCC(=O)N3CCc4ccccc43)ccc12 | n | 200[fluorescence artefact?] | n | n | x
c1ccc2cc(NCNc3ccc4ccccc4c3)ccc2c1 | n | x | x | x | x
Cn1c(=O)c2c(ncn2CN2CCN(Cn3cnc4c3c(=O)n(C)c(=O)n4C)CC2)n(C)c1=O | 98 | x | x | x | x
Cc1cc(-c2nn3c(-c4ccccc4)nnc3s2)c2ccccc2n1 | n | n | n | 73 | n
CC(C)CN(CCC(=O)O)CC(C)C | n | n | 60 | n | n
Cc1csc(NC(=O)c2ccccc2[N+](=O)[O-])n1 | x | x | x | x | n
Cc1ccc2cc3cc(C(=O)NCCCN4CCCCCC4)oc3nc2c1 | n | n | n | 58[fluorescence artefact?] | n
O=C1[C@H]2[C@@H]3c4ccccc4[C@H]([C@H]2C(=O)N1c1ccc(OCc2ccccc2)cc1)[n+]1ccccc13 | n | x | x | x | x
CCN1CCN(C(=O)c2ccc(NS(=O)(=O)c3ccccc3)cc2)CC1 | n | n | n | n | n
O=C1C(Cl)=C(Nc2ccccc2O)C(=O)N1c1ccccc1 | n | n | n | 54[fluorescence artefact?] | n
Cc1cc(C)n(CC(=O)NCc2cc(-c3nn(C)c(=O)c4ccccc34)ccc2C)n1 | n | n | n | n | n
CC(C)C[C@H](N)C(=O)O | n | x | x | x | x
O=C(Nc1nc(-c2cccs2)cs1)c1ccc(S(=O)(=O)N2CCCC2)cc1 | n | n | 51[fluorescence artefact?] | n | n
O=C1c2ccccc2-c2onc3c(Oc4ccccc4)cc(O)c1c23 | n | n | 71[fluorescence artefact?] | 74[fluorescence artefact?] | n
SMILES | Smad3 FoxH1 inh | ERa coact pot | ERb coact inh | ERa SRC1 inh | FAK inh
O=c1cc(CF)[nH]c(=S)[nH]1 | n | x | x | x | x
COc1ccc(-c2cc(C(F)(F)F)n3ncc(C(=O)NCc4ccco4)c3n2)cc1 | n | n | 50[fluorescence artefact?] | 59 | n
O=C(Nc1ccc(F)cc1)c1sc2cc(C(F)(F)F)cnc2c1-c1cccs1 | n | n | n | n | n
c1ccc2c(c1)nnn2Cc1nnc2sc(-c3ccc4c(c3)OCCO4)nn12 | n | n | n | n | n
Cc1ccc2[nH]c(=O)c(-c3nc4ccccn4c3NCc3ccco3)cc2c1 | n | n | n | 53 | n
CN(C)CCCSc1nc2ccccc2[nH]1 | n | x | x | x | x
Cc1ccc(-c2nnc3sc(-c4ccc5c(c4)OCCO5)nn23)cc1 | n | 303 | n | n | n
O=c1[nH]cc(CS(=O)(=O)Cc2c[nH]c(=O)[nH]c2=O)c(=O)[nH]1 | n | x | x | x | x
CCC(C)n1c(=O)c(C(=O)Nc2ccccc2S(N)(=O)=O)c(O)c2ccccc21 (stereo not given) | n | 208 | n | n | x
COC(=O)c1cccc(COC(=O)CNC(=O)c2ccco2)c1 | x | x | x | x | n
Cc1ccccc1-c1nn2c(-c3ccccc3)nnc2s1 | n | n | n | n | x
CCC(C)n1cnc2c(c1=O)c1nc3ccccc3nc1n2Cc1ccc2c(c1)OCO2 (stereo not given) | n | n | n | n | n
COc1cc(/C=C/C(=O)CC(=O)/C=C/c2ccc(O)c(OC)c2)ccc1O | n | n | 60[fluorescence artefact?] | n | x
Cc1sc(NC(=O)CSc2nnc(COc3ccc(Cl)cc3)n2C)c(C#N)c1C | n | 317[fluorescence artefact?] | n | n | n
Fc1cccc2sc(Nc3nnc(-c4ccccc4)o3)nc12 | n | n | n | n | n
COc1cccc(-c2cc(C(=O)Nc3cc(C)nn3-c3ccccc3)no2)c1 | n | 455 | n | n | n
COc1ccc(OC)c(/C=c2\sc3nc(-c4cccs4)nn3c2=O)c1 | n | n | n | n | n
O=c1c2cc(N3CCOCC3)ccc2[nH]c(=S)n1CCN1CCCC1 | n | n | n | n | x
O=C(Nc1ccccc1)O/N=C(\c1ccccc1)c1ccccn1 | x | x | x | x | n
CCN1CCN(c2cc(C)c3cc(NC(=O)c4ccc(OC)c(OC)c4)ccc3n2)CC1 | n | n | n | n | n
CC(C)CCNC(=O)COc1ccc2c3c(c(=O)oc2c1)CCC3 | n | 352 | n | n | n
CN1CCN(C(=O)C23CCC(C)(c4nc5ccccc5nc42)C3(C)C)CC1 (stereo not given) | n | n | n | n | n
O=c1c2ccccc2c(C=NC2CCS(=O)(=O)C2)c(O)n1-c1ccccc1 (stereo not given) | n | n | n | n | n
CCOC(=O)Cc1csc(NC(=O)CCCCCN2C(=O)c3cccc4cccc(c34)C2=O)n1 | n | n | 58[fluorescence artefact?] | 69[fluorescence artefact?] | n
NC[C@H]1O[C@H](n2cnc3c(N)ncnc32)C[C@@H]1O | n | x | x | x | x
SMILES | Smad3 FoxH1 inh | ERa coact pot | ERb coact inh | ERa SRC1 inh | FAK inh
CC(C)Oc1ccc(CSc2nnc3n(C)c(=O)c4c5c(sc4n23)CCCC5)cc1 | n | n | n | n | n
O=C(N/N=C/c1ccc(O)c(O)c1O)/C(=C/c1ccc([N+](=O)[O-])cc1)NC(=O)c1ccccc1 | n | n | 71.0[fluorescence artefact?] | 89.0[fluorescence artefact?] | n
CCOC(=O)N1CCN(S(=O)(=O)c2ccc(C(=O)Nc3nc4ccc(F)cc4s3)cc2)CC1 | n | 377 | n | n | n
CCOC(=O)/C=C1\SCC(=O)N1CC(=O)c1ccc[nH]1 | n | n | 64[fluorescence artefact?] | 87[fluorescence artefact?] | n
Nc1ncnc2c1ncn2CCCCC(=O)O | n | x | x | x | x
O=C(NCc1ccco1)c1c2c(nc3ccccc13)CCC2 | n | n | 92[fluorescence artefact?] | 93[fluorescence artefact?] | x
NCCSCc1ccccc1Cl | n | x | x | x | x
COc1cc(OC)cc(-c2nc3ccccc3c(=O)o2)c1 | n | n | n | n | n
CCOC(=O)c1[nH]c(C)c(CN(CCc2ccccc2)C(=O)CCC(=O)O)c1C | n | n | n | n | n
CCCCSc1nc(SCC(=O)NCc2ccco2)c2c3c(sc2n1)COC(C)(CC)C3 (stereo not given) | x | x | x | x | n
CC(C)COC(=O)c1nnsc1NC(=O)Nc1ccccc1 | n | n | 60.8 | 64.3[fluorescence artefact?] | n
CCCCOCCCNC(=O)/C=C/c1ccccc1Cl | x | x | x | x | n
CCOC(=O)c1cnc(-n2cc(C)cn2)nc1NCc1ccc2c(c1)OCO2 | n | n | n | 65[fluorescence artefact?] | n
O=C(Nc1nc(-c2ccc(S(=O)(=O)N3CCCCCC3)cc2)cs1)c1ccccc1 | n | 696[fluorescence artefact?] | n | n | n

Screening data (PubChem BioAssay)
